PGC1a acetyl inh: lowers PGC1a acetylation signal in U2OS cells | AID 651687 | AlphaScreen anti-acetyl-lysine; with virally co-expressed GCN5 acetyltransferase | 0.17% of 350,000 active | inhibition, % at 15.6 µM;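 active = every replicate shows inhibition of at least 40%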;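 also: 0% = neutral control wells and 100% = positive control wells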
PAX8 inh HTS: PAX8 transcriptional activity inhibition. RMG-I TPO-luciferase reporter, SteadyGlo, 24 h. inhibition, % at 12.6 µM. 1.2% of 360,000 active. AID 652154;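 active = mean replicate inhibition at least 60% with every replicate also reaching 60%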;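 also: luciferase light reporting Pax8 driven TPO promoter activity; plate controls were median of neutral control wells for no effect and mitoxantrone controls for full effect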
LGR2 inh: blocks bursicon-induced cAMP signaling via Drosophila LGR2 | HEK293 LGR2, CRE-luciferase, bursicon-stimulated, 4 h | inhibition, % at 9.99 µM | 0.35% of 380,000 active;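 active = drop in luminescence signal, shown as inhibition above about 50% in the replicate tests, limit read from the data, passing the limit was not always enough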;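 also: agonist challenge used bursicon conditioned medium at about half maximal strength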
EWS-Fli block: blocks EWS/Fli oncoprotein-driven transcription; AID 651661; A673 NR0B1-luciferase reporter, viability-normalised; inhibition, % at 12.6 µM; 0.67% of 350,000 active;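 active = mean inhibition of at least 50% after viability correction, with every replicate also passing that limit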;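 also: firefly luciferase signal divided by Alamar Blue viability fluorescence both relative to DMSO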
SIRT5 block: blocks human SIRT5 desuccinylation of peptide. 1.1% of 330,000 active. Q9NXA8. inhibition, % at 15 µM. Purified SirT5, succinyl-peptide AMC, trypsin-coupled fluorescence; in the data active = inhibition above about 15%
Target sequence (Q9NXA8 whole entry, looked up): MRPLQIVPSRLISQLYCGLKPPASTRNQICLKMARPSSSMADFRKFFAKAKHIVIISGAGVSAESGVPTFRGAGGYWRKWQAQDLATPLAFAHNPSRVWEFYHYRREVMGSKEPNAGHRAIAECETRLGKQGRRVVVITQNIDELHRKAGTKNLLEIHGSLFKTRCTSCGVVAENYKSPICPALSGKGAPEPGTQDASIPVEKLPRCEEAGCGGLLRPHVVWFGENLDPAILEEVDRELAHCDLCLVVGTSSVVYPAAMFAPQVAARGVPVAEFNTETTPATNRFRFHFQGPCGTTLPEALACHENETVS
rRNA inh HTS: inhibits bacterial ribosomal RNA function over humanized ribosomes; 1.6% of 350,000 active; E. coli WT GFP vs humanized-ribosome RFP mutants, fluorescence, 24 h; hits give low values; DMSO median 0, no signal -100; GFP signal change (wild-type ribosome), % (test concentration not listed); AID 720706;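 active = significant combined selectivity score with lowered wild-type GFP, culture density cut under 30%, mutant RFP and density less affected; inactive = any of these conditions unmet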
An asterisk follows results filed as active; ? = inconclusive; · = no result shown; ! = not active in a repeat. Sampled rows, rich in hits. Any-hit rate of the full collection: about 3.4%.

SMILES | PGC1a acetyl inh | PAX8 inh HTS | LGR2 inh | EWS-Fli block | SIRT5 block | rRNA inh HTS
Oc1c(Br)cc(Br)cc1CNc1cccc2cccnc12 | -7 | 13 | -4 | 11 | 2 | -22*
C[C@@H]1CN([C@H](C)CO)C(=O)c2cc(C3=CCCC3)cnc2O[C@@H]1CN(C)Cc1ccccc1F | -10 | -9 | -10 | -10 | 0 | -2
COc1ccc(C(=O)C(CCCCC(CN(C)C)C(=O)c2ccc(OC)cc2)CN(C)C)cc1 (centres undefined) | -12 | · | · | · | · | ·
CCC(=O)N1[C@@H](CO)[C@@H](c2ccccc2)C12CN(C(=O)c1ccc(F)cc1)C2 | -6 | -11 | 10 | 9 | 0 | 3
COC(CN1CCc2c(C)nc3c(C#N)cnn3c21)OC | 9 | 2 | -11 | 0 | 17* | 9
COc1ccccc1/C=C/C(=O)NC(=S)N(C)C1CCCCC1 | -4 | · | -1 | -1 | -2 | -24*
CCn1c(COc2ccccc2)nnc1SCC(=O)c1cccc([N+](=O)[O-])c1 | -7 | · | -11 | 1 | -2 | -24*
C[C@H](O)C#Cc1cnc2c(c1)C(=O)N([C@H](C)CO)C[C@@H](C)[C@H](CN(C)Cc1ccc(-c3ccccc3)cc1)O2 | 8 | -6 | -33 | -9 | · | 3
O=C(c1ccc(Cl)cc1)C1CCN(Cc2ccccc2)CC1 | · | 30 | -10 | 2 | -4 | -5
CC(C)c1ccccc1NC(=O)Cn1c(-c2ccccc2Cl)nc2ccccc21 | 43* | 7 | 9 | · | · | ·
CO[C@@H]1CN(C)C(=O)c2ccc(NC(=O)c3nc4ccccc4s3)cc2OC[C@@H](C)N(Cc2ccccc2)C[C@H]1C | -17 | 36 | -15 | -7 | · | -3
O=C(N[C@H]1CC[C@H](CCNC(=O)C2CCCC2)O[C@@H]1CO)c1ccccn1 | 0 | 3 | -2 | 18 | 2 | -2
CC(=O)N[C@H]1C[C@@H]2O[C@@H](CO)CC[C@@H]2O[C@@H]1CCc1ccc(C#CC2(O)CCCC2)cc1 | 11 | · | · | 9 | -2 | ·
Cc1ccc(S(=O)(=O)N(C)C[C@@H]2Oc3cc(C#Cc4ccncc4)ccc3S(=O)(=O)N([C@H](C)CO)C[C@@H]2C)cc1 | 10 | 78* | 37 | 28 | · | -4
CSC(=S)NN=C(C)c1cccc(C)n1 | -2 | 76* | ? | 13 | -1 | -5
COc1ccc(CCNC(=O)CCN2C(=O)c3cccc4cccc(c34)C2=O)cc1OC | 3 | 9 | 5 | -9 | -5 | -1
C[C@@H]1CN(C)C(=O)Cc2cc(N)ccc2O[C@H]1CN(C)C(=O)OC(C)(C)C | · | · | · | · | · | -2
Cn1c(SCC(=O)Nc2ccccc2-c2ccccc2)nnc1-c1ccco1 | · | · | -3 | -21 | -3 | -24*
COC(=O)c1ccc2c(c1)C(C)(C)C(/C=C/c1ccccc1O)=[N+]2C | -52 | · | 56* | · | · | ·
CCN(CC)S(=O)(=O)c1ccc(O)c(C(=O)OCC(=O)NC23CC4CC(CC(C4)C2)C3)c1 | -8 | -5 | 1 | 6 | -2 | -21*
O=S(=O)(c1ccccc1)N1CC2(C1)[C@H](c1ccccc1)[C@H](CO)N2CCC(F)(F)F | 13 | 5 | -4 | 0 | 17* | -13
O=C(Nc1ccc2ncccc2c1)c1cccc(Br)c1 | 9 | -71 | -106 | -131 | -5 | 2
CO[C@H]1CN(C)C(=O)c2ccc(NC(=O)C3CC3)cc2OC[C@H](C)N(C)C[C@H]1C | -11 | -6 | -12 | 7 | · | 3
O=C1C=CC(=C(c2ccc(O)cc2)c2ccc(O)cc2)C=C1 | · | 106* | 58*! | 18 | 5 | -50*!
Cc1ccc(CSc2nnc3c(n2)OC2(Nc4ccccc4-3)C(=O)Nc3ccc(F)cc32)cc1 (centres undefined) | 11 | · | -4 | 27 | -1 | -15
COc1ccc(CC(=O)NC(C)c2nnc(SCCOc3ccc(OC)cc3)n2C)cc1 (centres undefined) | -6 | 24 | 5 | · | 29* | -10
CCCn1c(=S)[nH]c2cc(C(=O)N(CCO)Cc3ccccc3)ccc2c1=O | 5 | 2 | -9 | 8 | -1 | -30*
COc1ccc(OCc2cccc(C(=O)Nn3cc([N+](=O)[O-])cn3)c2)cc1 | 1 | 93* | 99* | · | -1 | -47
c1ccc2c(c1)CCN(c1nc3cc4c(cc3s1)OCCO4)C2 | 7 | 82* | · | · | · | ·
Cc1noc(C)c1NC(=O)N(C)C[C@H]1Oc2ccc(NC(=O)Nc3ccc4c(c3)OCO4)cc2CC(=O)N([C@H](C)CO)C[C@H]1C | -1 | -14 | -2 | 0 | 3 | 0

Compound activity deposited in PubChem BioAssay by Broad Institute.
